The text below walks through data of PubChem BioAssay AID1566 (Sanford-Burnham Center for Chemical Genomics, 2009).

Each structure is given as a SMILES string. Hit rate of the full screen: of about 290,000 compounds, about 1,800 (0.62%) were called active. No stated cut-off is given here; in the data, active means inhibition above about 50%; inactive means the rest. Shown is part of a subset that was picked to be rich in actives. Peptide text beside a SMILES is read from it. * marks the point of attachment. OBn = c1ccc(CO*)cc1

A short description of this assay: inhibition of NOD2-driven NF-kB reporter – cell-based, luminescence, uHTS, HEK293 (AID 1566). Particulars: HEK293 NOD2/NF-kB luciferase reporter, at 4 µM, active compounds read high. Background: In a reporter assay the amount or activity of a reporter protein is the signal.
In general, inhibition refers to the drop in the measured response relative to a control, in per cent. As to `COCc1cc(Sc2ccc(OC)cc2)nc(-c2ccccc2)n1`, the inhibition is 18.2% (inactive).
Turning to `CCCCN(Cc1ccco1)C(=O)c1cc2c(=O)[nH]c3ccc(C)cc3c2s1`, the inhibition is 34.9% (inactive).
`COc1ccc(Br)cc1/C=N/NC(=O)c1ccc(COc2ccc3c(c2)CCC3)o1`: the inhibition is -48.8% (inactive).
As for `O=C(Nc1ccncc1)Nc1cccc(C(F)(F)F)c1`, the inhibition was 18% (inactive).
For the compound `Cc1c(NP(=O)(Oc2ccccc2F)Oc2ccccc2F)c(=O)n(-c2ccccc2)n1C`, the inhibition is 7.9% (inactive).
In the case of `O=C(CC(Nc1ccccc1Cl)C(=O)O)c1ccccc1` (configuration not stated) it was -21.4% (inactive); in that of `O=C(CCc1nc(-c2ccccc2F)no1)NCCN1CCOCC1`, 9.2% (inactive).
As for `Cc1ccc(OCC(=O)Nc2ccc(O)c(C(=O)O)c2)cc1C`, the inhibition was 1.5% (inactive).
As for `CC(=O)c1cccc(NCC(=O)c2ccc(C)c([N+](=O)[O-])c2)c1`, the figure is 15.7% (inactive); as for `COc1ccc([N+](=O)[O-])c(S(=O)(=O)c2ccccc2)n1`, 29% (inactive).
As to `COc1ccc(NC(=O)c2cc([N+](=O)[O-])ccc2N2CCCCC2)cc1`, the inhibition is -14.3% (inactive).
Turning to `CCn1c(C)c2c(C)nnc(C)c2c1C`, the inhibition was 8.3% (inactive).
Take `O=C(O)CCC(=O)N1N=C(c2ccco2)CC1c1cccs1` (configuration not stated): the inhibition was 12.1% (inactive).
With `O=C(CCCCn1c(=O)c2ccccc2n(CC(=O)Nc2ccccc2)c1=O)NCc1ccco1`, the inhibition is 3.3% (inactive).
As for `Cc1oc(-c2ccc3c(c2)OCCO3)cc1C(=O)O`, the figure is 79% (active); as for `Cc1ccc(C(=O)NCCNc2ccc([N+](=O)[O-])cc2C(F)(F)F)cc1`, 16.4% (inactive); as for `O=S(=O)(c1ccccc1)N1CCN(c2cc(-c3ccccc3)nc3ncnn23)CC1`, 43.4% (inactive).
For the compound `S=C(NCc1ccccc1)Nc1cccc2cnccc12`, the inhibition was 52.6% (active).
Consider `COc1ccc(S(=O)(=O)N(CC(=O)NCc2ccccn2)Cc2ccccc2)cc1`, for which the inhibition was -13.2% (inactive).
On to `O=C(CN1CCc2ccccc2C1)Nc1cc(S(=O)(=O)N2CCOCC2)ccc1N1CCOCC1`, for which the inhibition is -2.4% (inactive).
For the compound `Cc1csc(SCc2nnc(-c3ccc(Cl)cc3)o2)n1`, the inhibition was -134% (inactive).
Turning to `Cc1ccc2cccc(OCC(=O)c3cc(C)n(Cc4ccco4)c3C)c2n1`, the inhibition was -10.4% (inactive).
With `CCc1nnc(NC(=O)COc2ccccc2[N+](=O)[O-])s1`, the inhibition was -7.9% (inactive).
In the case of `c1ccc2nc(-c3ccc(N4CCOCC4)cc3)ccc2c1`, the inhibition is -59.7% (inactive).
For the compound `CC(Sc1nnc(N)s1)C(=O)Nc1nccs1` (configuration not stated), the inhibition is -1.1% (inactive).
In the case of `CCCC(=O)NC(c1ccc(C(C)C)cc1)c1ccc2cccnc2c1O` (configuration not stated), the inhibition was 21.9% (inactive).
For the compound `O=C(NNC(=O)c1ccc[nH]1)Nc1cc(Cl)cc(Cl)c1`, the inhibition is 2.1% (inactive).
Regarding `COc1ccccc1/C=C/C(=O)c1ccccc1`, the inhibition was -52.6% (inactive).
Turning to `CCc1nc2ccccc2n1CC(O)COCC1CC=CCC1` (configuration not stated), the inhibition was -7.7% (inactive).
In the case of `O=C(CNc1ccccc1)N/N=C/c1c(O)ccc2ccccc12` it was 19.3% (inactive); in that of `C=C(C)COc1ccc2c(C)c(CC(=O)N3C[C@H]4C[C@@H](C3)c3cccc(=O)n3C4)c(=O)oc2c1`, 5% (inactive); in that of `Cc1ccc(OCC(=O)c2cc(C)n(CC(F)(F)F)c2C)c([N+](=O)[O-])n1`, 23% (inactive).
Turning to `Cc1ccc(S(=O)(=O)N/N=C\c2ccc([N+](=O)[O-])o2)cc1C`, the inhibition was 33.4% (inactive).
For `CC(=O)/C(=C/c1ccc(N(C)C)cc1)C(=O)c1ccccc1`, the inhibition was -7.8% (inactive).
`O=C(COC(=O)C12CC3CC(CC(C3)C1)C2)Nc1nccs1`: the inhibition is 33.4% (inactive).
On to `CCOC(=O)c1c(NC(=O)CSc2nc3ccccc3c(=O)n2-c2ccc(F)cc2)sc(C(C)=O)c1C`, for which the inhibition was -19.4% (inactive).
`N#CC(c1ccc(Cl)cc1)c1ccc2c(C(F)(F)F)cc(C(F)(F)F)nc2n1` (configuration not stated): the inhibition was 44.4% (inactive).
Take `O=C(O)c1ccc(Nc2nc3ccccc3nc2NS(=O)(=O)c2cccs2)cc1`: the inhibition was 7.1% (inactive).
Take `CN1CCN(CC(=O)Nc2ccccc2Oc2ccccc2)CC1`: the inhibition is 15.7% (inactive).
As for `COC(=O)c1ccc(OCC2c3cc(OC)c(OC)cc3CCN2C(C)=O)cc1` (configuration not stated), the figure is 6.9% (inactive); as for `CC(=O)NCC(=O)N[C@@H](CC(=O)OCc1ccccc1)C(=O)OCc1ccccc1` (Ac-Gly-Asp(OBn)-OBn), 15.4% (inactive); as for `COc1ccc(C(=O)NNC(=O)C(=O)Nc2ccc(C)c(Cl)c2)cc1`, 1.2% (inactive).
In the case of `COC(=O)c1ccccc1NC(=O)CSc1nnc(-c2cccnc2)o1` it was -6.6% (inactive); in that of `COc1ccc(/C(N)=N/OC(=O)c2cccc([N+](=O)[O-])c2C)cc1OC`, -8.3% (inactive).
Turning to `COc1cccc(/C=N/Nc2ccc(C(=O)O)cc2)c1O`, the inhibition is 82.8% (active).
Consider `COc1cc(NC(C)=O)ccc1-c1cc2ccccc2oc1=O`, for which the inhibition was -3.4% (inactive).
In the case of `OCCN(CCO)CC(O)COc1ccc(C23CC4CC(CC(C4)C2)C3)cc1` (configuration not stated) it was 51.5% (active); in that of `C=CCN=C1NN=C(c2ccc3c(c2)OCCO3)CS1`, 37.7% (inactive); in that of `CN1C(=O)/C(=C/c2ccc(OCc3ccc(C(=O)O)cc3)c(Cl)c2)NC1=S`, 33.9% (inactive).
In the case of `N/C(CC(=O)Nc1cccc(C(F)(F)F)c1)=N/O`, the inhibition was 5.4% (inactive).
For `COc1cc(S(=O)(=O)N2CCCCCC2)ccc1-n1cnnn1`, the inhibition is 7.9% (inactive).
As for `C/C(=C\c1ccccc1)CN1CCN(Cc2ccc(C)o2)C(CCO)C1` (configuration not stated), the inhibition was -6.3% (inactive).
On to `COc1ccc(-n2c(C)cc(/C=C3/SC(=S)N(C)C3=O)c2C)cc1`, for which the inhibition was 24.3% (inactive).
With `Cc1cc(OCC(=O)NCCCn2ccnc2)c2c(C)c(C)c(=O)oc2c1`, the inhibition is -3.4% (inactive).
In the case of `COc1ccc(CS(=O)(=O)/C(Cl)=C(/Cl)C(=O)Nc2ccc(OC)nc2)cc1` it was 79.2% (active); in that of `Cc1cc[n+](C(C)C(=O)c2ccc(-c3ccccc3)cc2)cc1` (configuration not stated), 22.5% (inactive).
As for `Brc1cc(Br)c2nc3c(cc2c1)CCC3`, the figure is 7.6% (inactive).
In the case of `O=C(O)/C=C/c1ccc(OCc2cccc(F)c2)cc1` it was -4.9% (inactive).
As to `CCN(CC(=O)N(CC(C)C)c1c(N)n(CC(C)C)c(=O)[nH]c1=O)Cc1nc2ccccc2c(=O)[nH]1`, the inhibition was 13.4% (inactive).
Regarding `CN(C(=O)COc1ccccc1C(=O)NCCc1ccccc1)c1ccccc1`, the inhibition is -25.8% (inactive).
`CC[n+]1c(/C=C/c2ccc(OC)c(OC)c2)ccc2ccccc21`: the inhibition is -117% (inactive).
Take `CCCOc1ccc(C(O)(CCC)CCN2CCCCC2)cc1` (configuration not stated): the inhibition is 3.4% (inactive).
